# According to PubChem BioAssay AID485297 (National Center for Advancing Translational Sciences (NCATS), 2010):
# Hit rate of the full screen: of about 320,000 compounds, about 9,100 (2.8%) were called active. About 3% were inconclusive and are not listed. For the sample, actives were picked, then their nearest neighbours and some compounds at random. Unmarked numbers belong to inactive results. The call rests on the fitted dose curve; in most records, active means well fitted activation curve with a large enough effect; inconclusive means small, poorly fitted or top-dose-only effect; inactive means no such curve, though single readings can be large or run the other way.
# Test: qHTS Assay for Rab9 Promoter Activators; further: nearly all actives have a fitted effect of over 60% in size; on activation, negative = inhibition: % of control where 0% means no effect
# Conditions: Huh7 Rab9 promoter-luciferase reporter, luminescence, 24 h; series mostly up to 9.22 µM; activation, negative = inhibition: at the top concentration
# Procedure, shortened: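 Huh7 cells stably carrying a Rab9 promoter-luciferase reporter, 1500 cells per well in OP-MEM I with 10% FBS, treated with compound 24 hours at 37C. Luciferase activity read by luminescence after 10 minutes with Amplite reagent.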
# Potency means the concentration at half of the fitted maximal effect.
Compound,"activation, negative = inhibition",Potency
CCc1ccccc1NC(=O)CN(C)C(=O)c1cc(C2CC2)nn1-c1ccccc1,-6.71%,–
COc1cc(/C=N/NC(=O)c2ccc(N3CCCC3=O)cc2)ccc1O,–,3.98 µM (active)
Cc1ccc(NC(=O)Cn2nnc(C(=O)NCc3ccco3)c2N)c(C)c1,-1.28%,–
Cc1ccc(/C=C/C(=O)OCC(=O)NCc2ccc(Cl)cc2)o1,-9.12%,–
Cn1c(S(=O)(=O)O)nc2ccccc21,0.212%,–
CC(=O)NCc1ccc(-c2csc(NC(=O)CCCc3nc4ccccc4c(=O)[nH]3)n2)cc1,-4.83%,–
COc1cccc(COc2ccc(N(C)S(=O)(=O)c3ccccc3)cc2)c1,-0.555%,–
CCC1(C)NC(=O)N(CC(=O)N2CCN(c3cccc(Cl)c3)CC2)C1=O (stereo not drawn),-5.43%,–
CC(=O)c1ccc(NC(=O)c2ccc3c(Cl)c4c(nc3c2)CCCC4)cc1,-18.7%,–
O=S(=O)(c1ccc(Cl)cc1)c1nc(-c2ccccc2F)oc1NCCN1CCOCC1,-5.06%,–
COCCn1cnnc1SCC(=O)Nc1cccc(S(=O)(=O)N2CCCCC2)c1,-9.69%,–
Cc1ccsc1C(=O)N/N=C/c1ccc([N+](=O)[O-])cc1,–,3.55 µM (active)
Cn1c(CCC(=O)OCC(=O)NCc2ccccc2Cl)nc(=O)c2ccccc21,-9.63%,–
O=C(CNC(=O)c1ccccc1)NCC(=O)OCC(=O)c1ccccc1,-4.76%,–
Cc1cccc(-n2ncc(Cl)c(Cl)c2=O)c1,-53.7%,–
CCCCNC(=O)OCCSCCS(=O)(=O)c1ccc(Cl)cc1,1.89%,–
CC(=O)c1sc(N)nc1C,0.837%,–
CCN(CC(=O)Nc1cc(Cl)ccc1C)C(=O)CSCc1ccccc1,-2.39%,–
CCN(C(=O)CSc1ncnc2sccc12)c1c(N)n(Cc2ccccc2)c(=O)[nH]c1=O,-3.4%,–
Cc1nn(-c2ccc([N+](=O)[O-])cc2)c(N)c1-c1ccccc1,–,1.26 µM (active)
COC(=O)Cc1ccc(OCC(=O)NC2CCCC2)cc1,-2.32%,–
COc1ccc(/C(C)=N/Nc2cc(C(F)(F)F)ccc2Cl)c(OC)c1,-5.83%,–
Cc1ccnc(NC(=O)CNC(=O)c2ccccc2)c1,-1.45%,–
O=C(O)c1ccccc1N=N/C(=N/Nc1cc(S(=O)(=O)O)ccc1O)c1ccccc1,10.6%,–
Cc1cccc(C(=O)c2cccc(C)c2)c1,0.0012%,–
CSCCNC(=O)c1ccc2nc(Cc3ccccc3F)oc2c1,–,2.82 µM (active)
CS(=O)(=O)N1CCN(C(=O)Cc2ccccc2)CC1,2.51%,–

Compound,"activation, negative = inhibition",Potency
COc1ccc2nc(C)cc(Nc3cccc(C(=O)O)c3)c2c1,0.435%,–
COc1ccc(S(=O)(=O)Nc2ccc3cn[nH]c3c2)cc1[N+](=O)[O-],7.24%,–
O=C(COC(=O)c1ccc2ncsc2c1)Nc1ccc(Cl)cc1,1.26%,–
Nc1c(N(CCCO)C(=O)C2CCCC2)c(=O)[nH]c(=O)n1Cc1ccccc1,1.33%,–
CCOc1ccc(C(C)NC(=O)CN2C(=O)NC3(CCCCC3)C2=O)cc1OCC (stereo not drawn),-4.04%,–
COCCn1c(C)cc(C(=O)CSc2nnc(C3CC3)n2C2CC2)c1C,13.8%,–
CO[C@H]1[C@@H]2C=CO[C@@H](O[C@H]3O[C@@H](CO)[C@H](O)[C@@H](O)[C@@H]3O)[C@@H]2[C@@]2(CO)O[C@@H]12,-3.32%,–
Cc1ccc(S(=O)(=O)N2CCN(c3ncnc4ccccc34)CC2)cc1,-32%,–
Nc1c(N(Cc2ccco2)C(=O)c2cccc(F)c2)c(=O)[nH]c(=O)n1Cc1ccccc1,-7.02%,–
COc1ccc(S(=O)(=O)N(C)C)cc1NC(=O)CSc1ncccn1,0.741%,–
CN(C)C(=O)COC(=O)c1cccc(S(=O)(=O)N2CC3(C)CC2CC(C)(C)C3)c1 (stereo not drawn),-3.32%,–
COc1ccc(S(=O)(=O)N2CCOCC2)cc1NC(=O)CC1CC2CCC1C2 (stereo not drawn),-6.07%,–
Cc1nc([N+](=O)[O-])cn1CC(=O)Nc1ccc(Cl)cc1,2.29%,–
O=C(Nc1ccc2oc(-c3ccccc3F)nc2c1)c1ccco1,–,1 µM (active)
O=C(Nc1ccon1)c1nc[nH]c1C(=O)NCc1ccccc1,1.3%,–
Cc1csc2nc(COC(=O)c3cccc(N(C)C)c3)cc(=O)n12,–,2.82 µM (active)
CC(=O)C[C@@H](O)CC(=O)[C@H]1OC(=O)CCCCCCc2ccccc21,-3.17%,–
COc1ccc(-c2csc(-c3cccs3)n2)cc1OC,–,1.78 µM (active)
O=[N+]([O-])c1cccc(/C=N/Nc2ncc(Br)cn2)c1,–,2.82 µM (active)
CCc1cccc(C)c1NC(=O)COC(=O)CC1CCCC1,0.691%,–
Cc1cccc(C(=O)OCC(=O)Nc2ccc(F)cc2)c1,0.584%,–
CN(C)c1ccnc2sc3c(=O)n(Cc4ccccc4)cnc3c12,-4.33%,–
COc1ccc(-c2csc(NC3OC(=O)c4ccccc43)n2)cc1 (stereo not drawn),3.91%,–
CCOC(OCC)c1ccc(/C=C\c2nccc(N)n2)cc1,–,1.78 µM (active)
COc1ccc(C2COC(=O)C2=N)c(NC(=O)c2ccccc2)c1 (stereo not drawn),-5.53%,–
COc1cc(SC)ccc1C(=O)N(Cc1ccccc1)c1ccccc1,1.43%,–
